Measurements published in PubChem BioAssay AID463173 (ICCB-Longwood Screening Facility, Harvard Medical School, 2010).
Hit rate of the full screen: of about 52,000 compounds, about 4,300 (8.3%) were called active. Cut-off read from the data, not from the text of the source: active = survival mostly below about 52% (no sharp cut-off); inactive = mostly above about 56%. The full list was thinned out, with actives kept by preference.

Test system: DeltatarO mutant
Test: growth inhibition of S. aureus wild type versus tarO mutant, primary screen, teichoic acid synthesis inhibitors, RN4220, OD600 (AID 463173)
Details: OD600, 18 h, stronger effect = lower value, screened at 18.75 µg/mL (by protocol)

Compound	survival
Cc1cccc(C(=O)Nc2ccc(C(=O)OCc3cc(=O)n4nc(CC(C)C)sc4n3)cc2)c1	99% (inactive)
COc1ccc(C2c3cc(OC)c(OC)cc3CC(=O)N2c2ccc(C)c(F)c2)cc1 (stereo unspecified)	79% (inactive)
COc1ccc(-c2nc(CSCC(=O)N3CCN(c4ccc(OC)cc4)CC3)c(C)o2)cc1	77% (inactive)
Cc1ccc(C)c(NC(=O)c2cc(=O)c3cc(C)cc(C)c3o2)c1	70% (inactive)
O=C(Nc1ccccc1C(F)(F)F)N1CCC2(CC1)Oc1ccccc1C(=O)N2Cc1ccccc1F	67% (inactive)
Cn1nc(-c2ccc(N3CCCCC3)c(NC(=O)c3ccc(Cl)cc3)c2)c2ccccc2c1=O	66% (inactive)
COc1cc2c(cc1OC)C(COc1cc(C)cc(C)c1)N(C(=O)c1ccc(S(=O)(=O)N3CCCC3)cc1)CC2 (stereo unspecified)	73% (inactive)
O=C(Nc1nc2ccccc2n1CCOc1ccccc1Cl)c1ccccc1	17% (active)
O=C(COc1ccc(F)cc1)Nc1ccc2nc(SCCOc3ccccc3)sc2c1	87% (inactive)
CCCCc1nn2c(=O)cc(COC(=O)c3ccccc3C)nc2s1	83% (inactive)
CCN(CC)C(=O)CN1C(=O)COc2ccc(S(=O)(=O)N3CCOCC3)cc21	78% (inactive)
CCOC(=O)c1ccc(NC(=O)c2oc3c(c2C)-c2nn(Cc4ccccc4Cl)cc2CC3)cc1	68% (inactive)
CC(C)(C)NC(=O)CSc1nnc(-c2cccs2)o1	102% (inactive)
Cc1ccc(NC(=O)C(=O)NCC(c2ccc3c(c2)OCO3)N2CCN(C)CC2)cc1C (stereo unspecified)	68% (inactive)
COc1cccc(CNC(=O)c2ccc3c(c2)N(Cc2ccc(F)cc2Cl)C(=O)c2ccccc2S3)c1	25% (active)
CC(=O)c1ccc(NS(=O)(=O)c2c(C)nc3scc(C)n3c2=O)cc1	88% (inactive)
Cc1ccc(C)c(N2CCN(Cc3csc(C)c3C)CC2)c1	77% (inactive)
Cc1ccn2cc(-c3ccc(C)c(NS(=O)(=O)c4ccc(Cl)cc4)c3)nc2c1	43% (active)
Cc1ccccc1-c1noc(-c2ccc(N3CCC(C)CC3)c([N+](=O)[O-])c2)n1	55% (inactive)
CSc1nc2c(c(=O)[nH]1)C(c1cccc(F)c1F)CC(=O)N2 (stereo unspecified)	111% (inactive)
Cc1ccc(C)c2sc(N3CCN(C(=O)c4ccco4)CC3)nc12	134% (inactive)
Cc1ccc(NC(c2nnc(-c3ccccc3)o2)c2ccccc2F)c(Cl)c1 (stereo unspecified)	85% (inactive)
CCN(CC)CCCNC(=O)c1ccc2c(=O)n(CCc3ccccc3)c(=O)[nH]c2c1	82% (inactive)

Compound	survival
O=C(c1ccc2c(c1)OCCO2)C1CCCCC1	83% (inactive)
O=C(Nc1ccc(F)cc1)c1ccc(CN2CC(=O)N3CCCCC3C2=O)cc1 (stereo unspecified)	-4% (active)
Cc1ccc(CSc2ncc(Cl)c(C(=O)Nc3sc4c(c3C(N)=O)CCCC4)n2)cc1	105% (inactive)
Cn1c(=O)c2c(nc(NCc3ccccc3)n2Cc2ccccc2)n(C)c1=O	38% (active)
O=C(CSc1cn(CC(=O)N2CCCCC2)c2ccccc12)NCc1ccccc1	87% (inactive)
CCCn1c(=NC(=O)c2c(-c3c(F)cccc3Cl)noc2C)c(C(=O)OCC)cc2c(=O)n3ccccc3nc21	164% (inactive)
O=C(NC1CSCC1=O)c1ccccc1 (stereo unspecified)	69% (inactive)
O=C1CC(c2nnc(Cc3ccc(F)cc3)o2)CN1c1ccccc1 (stereo unspecified)	134% (inactive)
COc1cccc(-c2nc(S(=O)(=O)c3ccc(Cl)cc3)c(NCc3ccccc3)o2)c1	180% (inactive)
Cc1cc(C)c2c(=O)cc(C(=O)Nc3ccc(S(=O)(=O)N(C)Cc4ccccc4)cc3)oc2c1	61% (inactive)
COc1ccc(NC(=O)CCN2CCN(c3cccc(Cl)c3)CC2)cc1	67% (inactive)
COC(=O)c1ccc(NC(=O)C(=O)NCCc2csc3nc(-c4ccccc4F)nn23)cc1	76% (inactive)
COc1ccc(N2CC(C(=O)NCc3nnnn3-c3ccc(C)c(C)c3)CC2=O)cc1 (stereo unspecified)	69% (inactive)
COc1ccc(CC(=O)Nc2ccc3nc(Nc4cccc(Cl)c4)cc(C)c3c2)cc1OC	46% (active)
Cc1c(Cl)cccc1NC(=O)CSc1nc(=O)[nH]c2c1CCC2	93% (inactive)
Cc1ccc(CNC(=O)c2cc(-c3ccc(Cl)cc3)on2)cc1	93% (inactive)
CCOc1cc(S(=O)(=O)NCCc2c(C)[nH]c3ccc(C)cc23)ccc1Br	92% (inactive)
Cc1cc2c(C)nc3ccc(C(=O)O)cc3c2o1	71% (inactive)
Cc1ccc(OCC(=O)N(Cc2ccc(Cl)cc2)Cc2ccco2)cc1C	58% (inactive)
CCCCN(CC)c1ncnc2c1sc1nc(N3CCOCC3)c3c(c12)CCCC3	35% (active)
CCc1ccc2[nH]c(=O)c(CNC3CCCC3)cc2c1	86% (inactive)
O=C(NCCc1ccncc1)Nc1c[nH]c2ccccc2c1=O	89% (inactive)
CCOc1ccc(NC(=O)CSc2c3c(nc4ccccc24)CCCC3)cc1	88% (inactive)

Compound	survival
CCCC1CC(C)(/C(C)=N\NC(N)=S)OC1=O (stereo unspecified)	98% (inactive)
CN(C)S(=O)(=O)N(CC(=O)NCCSCc1ccc(Cl)cc1Cl)c1ccccc1	47% (active)
CCCCC(=O)N(c1ccc2oc(C)c(C(C)=O)c2c1)S(=O)(=O)c1ccc(F)cc1C	62% (inactive)
CCOc1ccc(-c2nnc(SCC(=O)c3ccc(F)cc3)n2-c2ccccc2)cc1	168% (inactive)
Cc1ccc(-c2cc(C(=O)NCc3cnn(C)c3C)c3ccccc3n2)cc1C	49% (active)
Cc1ccc(NC(=O)CCCc2nc(-c3ccco3)no2)cc1Cl	80% (inactive)
CCCCCOC(=O)CSc1nc2sc3c(c2c(=O)n1-c1ccccc1)CC(C)(CC)OC3 (stereo unspecified)	36% (active)
COc1ccc(NC(=O)CC2C(=O)N(c3ccccc3)C(=O)N2CCc2sccc2C)cc1 (stereo unspecified)	65% (inactive)
CCC1CN(C(=O)NCc2ccccc2)c2cc(C)ccc2O1 (stereo unspecified)	51% (inactive)
Cc1cc2c(cc1NS(=O)(=O)c1ccc(NC(=O)CC(C)C)cc1)n(C)c(=O)c(=O)n2C	86% (inactive)
Cc1ccc(Cn2c(CCNC(=O)c3cccc(C)c3)nc3ccccc32)cc1	60% (inactive)
Oc1c(C(c2ccc(F)cc2)N2CCN(Cc3ccccc3)CC2)sc2nc(-c3ccco3)nn12 (stereo unspecified)	73% (inactive)
CC(C)(C)OC(=O)N1CCC(c2c(C(=O)NC3CCCCC3)cnn2-c2ccc(F)cc2F)CC1	76% (inactive)
Cc1ccc(-n2c(=O)c3c(c4cc(C)ccc4n3C)n(Cc3ccc(F)cc3)c2=O)cc1	116% (inactive)
CCN(CC)c1cc(C)c2cc(NC(=O)c3cc(OC)cc(OC)c3)ccc2n1	59% (inactive)
CCN(Cc1ccccc1)Cc1c(O)ccc2oc(C)c(C(=O)Nc3ccc(C)cc3C)c12	33% (active)
COc1cccc(Cn2nnc3c(=O)[nH]c(C4CCCN(C(=O)c5ccc(C)cc5)C4)nc32)c1 (stereo unspecified)	90% (inactive)
COc1ccc(-n2nc(C(=O)N3CCN(c4ccccc4OC)CC3)c3c4ccccc4n(C)c3c2=O)cc1Cl	123% (inactive)
CCCN1CCN(CCCNC(=O)c2cc3c(s2)-c2ccccc2OC3)CC1	85% (inactive)
CCOc1ccc(NC(=O)CNS(=O)(=O)c2ccc(Br)s2)cc1	49% (inactive)
Cc1ccc(NC(=O)CSc2n[nH]c(-c3ccc(F)cc3)n2)cc1F	128% (inactive)
O=C(CCSCc1cnn(-c2ccccc2)c1-n1cccc1)NCc1ccccc1F	61% (inactive)
O=C(Cn1c(-c2cccs2)cc2cc(F)ccc21)N1CCN(c2ccccc2)CC1	71% (inactive)

Compound	survival
CCOC(=O)c1cc(=O)n2[nH]c(-c3ccc(Br)cc3)cc2n1	93% (inactive)
Cc1ccc(N(CC(=O)NC2CCCC2)C(=O)c2ccc(N3CCCC3)nc2)cc1	89% (inactive)
COc1cc(NC(=O)Cn2cnc3c2c(=O)n(C)c(=O)n3C)c(OC)cc1Cl	65% (inactive)
Cc1ccc(CNC(=O)CSc2nc(=O)[nH]c3c2CCCC3)cc1	76% (inactive)
CCCSc1ncc(Cl)c(C(=O)Nc2sc3c(c2C(=O)NCC)CCCC3)n1	45% (active)
O=C(NCc1ccc(Cl)cc1)NCc1noc2ccccc12	41% (inactive)
Cc1ccc(CCNC(=O)c2ccc3c(=O)n(-c4ccccc4)c(=O)[nH]c3c2)cc1	86% (inactive)
O=C(Nc1cccc2cccnc12)c1ccccc1[N+](=O)[O-]	68% (inactive)
CCOc1ccccc1NC(=O)c1nc(S(=O)(=O)Cc2cccc(C)c2)ncc1Cl	66% (inactive)
CC(C)NC(=O)CSc1nc(-c2ccco2)cc(C(F)(F)F)n1	64% (inactive)
CCOC(=O)c1ccc(NC(=O)CCc2c(C)nc3c(c(C)nn3C)c2C)cc1	93% (inactive)
CN1CCN(Cc2nnnn2CC2CCCO2)CC1 (stereo unspecified)	95% (inactive)
CCC(=O)N1CCc2cc(Br)cc(S(=O)(=O)N3CCC(C(=O)NC(C)(C)C)CC3)c21	84% (inactive)
CCCCSc1nnc2n(-c3cccc(C)c3)c(=O)c3c4c(sc3n12)CCCC4	1% (active)
CCCc1nc2sc3c(N4CCCCC4)ncnc3c2c2c1CCCC2	12% (active)
O=C(NCc1ccccc1Br)c1cnc2sc(N3CCCCCC3)nn2c1=O	94% (inactive)
Cc1ccc(N(CC(C)C)S(=O)(=O)c2nnc(NC(=O)c3ccco3)s2)cc1	44% (active)
CC(C)c1cnc2c(c1SCC(=O)NCc1ccccc1)c(=O)n(C)c(=O)n2C	77% (inactive)
Cc1csc2nc(COC(=O)c3ccc(F)cc3)cc(=O)n12	72% (inactive)
COc1ccc(-c2csc(N)n2)cc1C	97% (inactive)
O=C(c1ccc2c(Cl)c3c(nc2c1)CCCC3)N1CCN(c2cccc(C(F)(F)F)c2)CC1	64% (inactive)
CCOC(=O)c1cnc2c(C)cc(C)cc2c1Nc1ccccc1OCC	-1% (active)
